# Laboratory results published in the supplement of paper PMC8728848.
# The entries come from a sample that favours the strongest signals as a whole.
# B1: LBL-152 (Laetiporus bicolor), B0D650 (protein)
# chain: MSNEYNPPLGIAFRLCGLASDRVLFSRVSPSPEVFHHPKSEVYPDQWFVAIPGSGQNAGCYAIKSKNTGKVLFSRMSPDPRVGHIDGDGKYPDNWFKFEAGSGKYAGYFRLRAVASDTVLVSRTSTGTDTQVINYPATSAKYDDQYFTILFDHHHHHH
# Experiments:
# Assay in all cases: glycan array binding signal (z-score within array); higher = stronger binding
# Settings in all cases: glycan notation: IUPAC condensed, linker removed
# Fuc(a1-2)Gal = target: Fuc(a1-2)Gal
# Outline: (§1)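 Arrays were curated from the Consortium for Functional Glycomics database, 3228 in total, and kept only where the protein sequence was available. Binding is expressed as a within-array Z-score. This score was averaged across arrays of the same protein sequence at different concentrations or buffers and across linkers, and negative values can be read as non-binding.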
# [1] = target: Fuc(a1-2)Gal(b1-3)GalNAc(b1-3)Gal
# Outline: as §1
# [2] = target: Fuc(a1-2)Gal(b1-4)[Fuc(a1-3)]GlcNAc
# Outline: as §1
# [3] = target: Fuc(a1-2)Gal(b1-4)[Fuc(a1-3)]GlcNAc(b1-2)Man(a1-3)[Fuc(a1-2)Gal(b1-4)[Fuc(a1-3)]GlcNAc(b1-2)Man(a1-6)]Man(b1-4)GlcNAc(b1-4)[Fuc(a1-6)]GlcNAc
# Outline: as §1
# Fuc(a1-2)[Gal(a1-3)]Gal = target: Fuc(a1-2)[Gal(a1-3)]Gal
# Outline: as §1
# [4] = target: Fuc(a1-2)[Gal(a1-3)]Gal(b1-3)GlcNAc(b1-6)GalNAc
# Outline: as §1
# [5] = target: Fuc(a1-2)[Gal(a1-3)]Gal(b1-4)GlcNAc(b1-2)Man
# Outline: as §1
# [6] = target: Fuc(a1-2)[GalNAc(a1-3)]Gal
# Outline: as §1
# [7] = target: Fuc(a1-2)[GalNAc(a1-3)]Gal(b1-4)Glc
# Outline: as §1
# [8] = target: Fuc(a1-2)[GalNAc(a1-3)]Gal(b1-4)GlcNAc
# Outline: as §1
# [9] = target: Fuc(a1-2)[GalNAc(a1-3)]Gal(b1-4)GlcNAc(b1-2)Man(a1-3)[Fuc(a1-2)[GalNAc(a1-3)]Gal(b1-4)GlcNAc(b1-2)Man(a1-6)]Man(b1-4)GlcNAc(b1-4)[Fuc(a1-6)]GlcNAc
# Outline: as §1
# [10] = target: Fuc(a1-2)[GalNAc(a1-3)]Gal(b1-4)GlcNAc(b1-3)GalNAc
# Outline: as §1
# [11] = target: Fuc(a1-3)[Gal(b1-4)]Glc6S
# Outline: as §1
# [12] = target: Fuc(a1-3)[GalNAc(b1-4)]GlcNAc
# Outline: as §1
# Fuc(a1-4)GlcNAc = target: Fuc(a1-4)GlcNAc
# Outline: as §1
# [13] = target: Gal(a1-3)Gal(b1-3)GlcNAc(b1-3)GalNAc
# Outline: as §1
# [14] = target: Gal(a1-3)Gal(b1-4)GlcNAc(b1-6)GalNAc
# Outline: as §1
# [15] = target: Gal(a1-4)Gal(b1-4)GlcNAc(b1-2)Man(a1-3)[Gal(a1-4)Gal(b1-4)GlcNAc(b1-2)Man(a1-6)]Man(b1-4)GlcNAc(b1-4)GlcNAc
# Outline: as §1
# Gal(b1-3)Gal(b1-4)GlcNAc = target: Gal(b1-3)Gal(b1-4)GlcNAc
# Outline: as §1
# [16] = target: Gal(b1-3)GlcNAc(b1-2)Man(a1-3)[Gal(b1-3)GlcNAc(b1-2)Man(a1-6)]Man(b1-4)GlcNAc(b1-4)GlcNAc
# Outline: as §1
# [17] = target: Gal(b1-3)GlcNAc(b1-3)Gal(b1-4)GlcNAc(b1-2)Man(a1-3)[Gal(b1-3)GlcNAc(b1-3)Gal(b1-4)GlcNAc(b1-2)Man(a1-6)]Man(b1-4)GlcNAc(b1-4)GlcNAc
# Outline: as §1
# [18] = target: Gal(b1-3)[Fuc(a1-4)]GlcNAc(b1-2)Man
# Outline: as §1
# [19] = target: Gal(b1-3)[Fuc(a1-4)]GlcNAc(b1-3)Gal(b1-3)[Fuc(a1-4)]GlcNAc
# Outline: as §1
# [20] = target: Gal(b1-3)[Neu5Ac(b2-6)]GalNAc
# Outline: as §1
# Gal(b1-4)Glc = target: Gal(b1-4)Glc
# Outline: as §1
# Gal(b1-4)GlcNAc(b1-2)Man = target: Gal(b1-4)GlcNAc(b1-2)Man
# Outline: as §1
# [21] = target: Gal(b1-4)GlcNAc(b1-2)Man(a1-6)Man(b1-4)GlcNAc(b1-4)GlcNAc
# Outline: as §1
# [22] = target: Gal(b1-4)GlcNAc(b1-3)Gal(b1-4)GlcNAc(b1-3)Gal(b1-4)GlcNAc(b1-2)Man(a1-3)[Gal(b1-4)GlcNAc(b1-3)Gal(b1-4)GlcNAc(b1-3)Gal(b1-4)GlcNAc(b1-2)Man(a1-6)]Man(b1-4)GlcNAc(b1-4)[Fuc(a1-6)]GlcNAc
# Outline: as §1
# [23] = target: Gal(b1-4)GlcNAc(b1-3)Gal(b1-4)GlcNAc(b1-3)Gal(b1-4)GlcNAc(b1-2)[Gal(b1-4)GlcNAc(b1-3)Gal(b1-4)GlcNAc(b1-3)Gal(b1-4)GlcNAc(b1-6)]Man(a1-6)[Gal(b1-4)GlcNAc(b1-3)Gal(b1-4)GlcNAc(b1-3)Gal(b1-4)GlcNAc(b1-2)Man(a1-3)]Man(b1-4)GlcNAc(b1-4)[Fuc(a1-6)]GlcNAc
# Outline: as §1
binder,measurement,setting,value
B1,glycan array binding signal (z-score),Fuc(a1-2)Gal,-0.151
same,glycan array binding signal (z-score),[1],-0.162
same,glycan array binding signal (z-score),[2],-0.157
same,glycan array binding signal (z-score),[3],-0.147
same,glycan array binding signal (z-score),Fuc(a1-2)[Gal(a1-3)]Gal,-0.145
same,glycan array binding signal (z-score),[4],-0.156
same,glycan array binding signal (z-score),[5],-0.153
same,glycan array binding signal (z-score),[6],-0.151
same,glycan array binding signal (z-score),[7],-0.157
same,glycan array binding signal (z-score),[8],-0.156
same,glycan array binding signal (z-score),[9],-0.156
same,glycan array binding signal (z-score),[10],-0.155
same,glycan array binding signal (z-score),[11],-0.156
same,glycan array binding signal (z-score),[12],-0.141
same,glycan array binding signal (z-score),Fuc(a1-4)GlcNAc,-0.151
same,glycan array binding signal (z-score),[13],-0.158
same,glycan array binding signal (z-score),[14],-0.162
same,glycan array binding signal (z-score),[15],-0.132
same,glycan array binding signal (z-score),Gal(b1-3)Gal(b1-4)GlcNAc,-0.158
same,glycan array binding signal (z-score),[16],-0.154
same,glycan array binding signal (z-score),[17],-0.136
same,glycan array binding signal (z-score),[18],-0.159
same,glycan array binding signal (z-score),[19],-0.16
same,glycan array binding signal (z-score),[20],-0.154
same,glycan array binding signal (z-score),Gal(b1-4)Glc,-0.156
same,glycan array binding signal (z-score),Gal(b1-4)GlcNAc(b1-2)Man,-0.148
same,glycan array binding signal (z-score),[21],-0.156
same,glycan array binding signal (z-score),[22],5.46
same,glycan array binding signal (z-score),[23],4.41
